# Assay results taken from PubChem BioAssay.
# Where “and” joins values, the source holds several entries; their conditions need not be identical. Equal entries are not always repeated. Calls of active or inactive are those of the source.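 The calls were made as follows, unless noted: active = normalized viability below 100% at a tested concentration; inactive = the rest.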
# Key:
# [1] = liver-stage malaria parasite growth inhibition, primary screen, cell-based, HepG2, luciferase luminescence, HepG2 viability (AID 624349; in the data active = parasite load remaining mostly below about 12%, no sharp cut-off; inactive = mostly above about 10%;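 also: 100% = mean of DMSO negative control wells on the same plate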); details: P. berghei liver stage in HepG2, luciferase luminescence, concentration not given here; parasite load remaining: stronger effect = lower value; viability: measured here: HepG2 viability without parasites
# [2] = stimulators of nuclear beta-catenin in C2C12, primary screen, imaging, WNT3A-conditioned medium, mouse C2C12, NPC library (AID 1117326; in the data active = nuclear beta-catenin stimulation mostly above about 4.2%, no sharp cut-off; inactive = mostly below about 10%); details: stronger effect = higher value
# [3] = stimulators of insulin release from INS-1E, primary screen, cell-based, 5 mM glucose, NPC library (AID 1117329;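 active = compound raises insulin release from rat beta cells at 5 mM glucose, no numeric limit stated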); details: rat INS-1E insulin secretion, at 10 µM, stronger effect = higher value
# [4] = growth inhibition of GSK3B-pretreated HCT116 cells – cell-based, CellTiter-Glo, 0.2 to 20 µM (AID 1117336;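 active = compounds lowering colon cancer cell viability after pretreatment blocking the GSK3B kinase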); details: HCT116 viability after GSK3B inhibitor, at 20 µM, stronger effect = higher value
# [5] = inhibition of endothelial tube formation, primary screen, imaging, VEGF stimulated, CD31 staining, tube area, NPC library (AID 1117340;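 active = compound that reduces growth-factor-driven endothelial tube area in a mixed cell culture, no cutoff stated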); details: VEGF-stimulated ADSC/ECFC co-culture, at 10 µM, stronger effect = higher value
# [6] = glucagon-like peptide 1 release enhancers, primary assay, NCI-H716 cell line, NPC library (AID 1117341;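 active = compound raises GLP1 secretion from the human gut endocrine cells, with no numeric limit stated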); details: NCI-H716 cells, at 10 µM, stronger effect = higher value
# [7] = HCT116 colon cancer cell growth inhibition, primary screen, CellTiter-Glo luminescence, NPC library (AID 1117342;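 active = compounds that lower survival of HCT116 colon cancer cells in the luminescence readout, no numeric limit stated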); details: at 20 µM (top of the series)
# [8] = CellTiter-Glo luminescent readout of SW480 viability loss, NPC library primary (AID 1117343;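 active = compounds that lower viability of the colon cancer cells in the luminescence readout, with no numeric limit stated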); details: CellTiter-Glo luminescence; at 20 µM (top of the series)
# [9] = decreased DLD-1 cellular survival, CellTiter-Glo luminescent readout, NPC compound collection, primary HTS (AID 1117346;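 active = compounds that lower survival of DLD-1 colon cancer cells in the luminescence readout, no cutoff given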); details: DLD-1 viability, CellTiter-Glo luminescence; at 20 µM (top of the series)
# [10] = sensitizers of A549 cells to miR-34 induction, primary screen, imaging, A549 dox-inducible miR-34, nuclei and caspase counts (AID 1347080;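 active = compounds whose cell count with miR-34 switched on is under 0.7 times the count with it off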); details: A549 miR-34 inducible, Hoechst nuclei count, 48 h
# [11] = survival rescue of mitochondrial mutant cells in low glucose, primary screen, MELAS cybrids, Rieske KO mouse fibroblasts, CellTiter-Glo (AID 1508586;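 active = mean z-score across replicates of 1.96 or higher in either the MELAS or the Rieske mutant cell line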;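 also: z relative to plate mean and SD of compound and empty wells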)
# [12] = viability rescue of complex I mutant cybrids, primary screen, cell-based, galactose medium, ATP luminescence (AID 1645843;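 active = z-score of at least 1.8 in each of two replicates, scored against plate mean and spread of sample wells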;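 also: positive z means more ATP and so rescue of galactose-driven cybrid death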); details: complex I mutant cybrid cells, 72 h, stronger effect = higher value
# [13] = differential killing of epithelial or mesenchymal cells, primary screen, imaging, PC-3E GFP, TEM4-18 mCherry, co-culture (AID 1345086;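 active = compounds killing one labelled cell type while sparing the other, by normalised counts and ratio limits, not self-fluorescent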;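 also: cells exposed to compound for 72 h before imaging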;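 as to red/green cell ratio (normalised): normalised mesenchymal count divided by normalised epithelial count so high means epithelial killing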); details: imaging cell counts, at 1 µM
# [14] = target: NAD(+) hydrolase SARM1 (Homo sapiens) (UniProt Q6SZW1); assay: SARM1 TIR NADase inhibitors, cell lysate, NAD-Glo luminescence (AID 1508614;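 active = compound whose remaining NAD level is above about 45 nM, limit read from the data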;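 also: higher remaining NAD means stronger inhibition of SARM1 NADase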); details: SAM-TIR HEK293T lysate NADase, at 1 µM, stronger effect = higher value
# [15] = test system: Hepatitis C virus NS3 helicase; assay: HCV NS3 helicase inhibitors, primary screen, biochemical, fluorescence polarization, LOPAC1280 library (AID 687035; in the data active = inhibition above about 37%); details: Purified HCV NS3 helicase, Cy5-dT15 ssDNA binding fluorescence polarization; stronger effect = higher value; concentration not given here
# [16] = Cy5 fluorescence quenching or enhancement artefacts, artefact control for HCV NS3 helicase inhibitor project, biochemical, LOPAC1280 (AID 687037; call rule not given here); details: Cy5-DNA-NS3h complex fluorescence interference counterscreen
# [17] = ovarian cancer cell viability with rucaparib, profiling panel, oncology-focused library, rucaparib conditional (AID 1508598); details: patient-derived ovarian cancer cells, CellTiter-Glo viability, 144 h, stronger effect = lower value
# [18] = measured here: relative caspase fold change +Dox/-Dox
# [19] = measured here: total cells with miR-34 induction, stronger effect = lower value
# [20] = measured here: total cells without miR-34 induction
# [21] = MELAS cybrid survival, CellTiter-Glo 48 h, stronger effect = higher value
# [22] = Rieske KO mouse fibroblast survival, CellTiter-Glo 72 h
# Chain of NAD(+) hydrolase SARM1 (Homo sapiens) (Q6SZW1 whole entry, looked up): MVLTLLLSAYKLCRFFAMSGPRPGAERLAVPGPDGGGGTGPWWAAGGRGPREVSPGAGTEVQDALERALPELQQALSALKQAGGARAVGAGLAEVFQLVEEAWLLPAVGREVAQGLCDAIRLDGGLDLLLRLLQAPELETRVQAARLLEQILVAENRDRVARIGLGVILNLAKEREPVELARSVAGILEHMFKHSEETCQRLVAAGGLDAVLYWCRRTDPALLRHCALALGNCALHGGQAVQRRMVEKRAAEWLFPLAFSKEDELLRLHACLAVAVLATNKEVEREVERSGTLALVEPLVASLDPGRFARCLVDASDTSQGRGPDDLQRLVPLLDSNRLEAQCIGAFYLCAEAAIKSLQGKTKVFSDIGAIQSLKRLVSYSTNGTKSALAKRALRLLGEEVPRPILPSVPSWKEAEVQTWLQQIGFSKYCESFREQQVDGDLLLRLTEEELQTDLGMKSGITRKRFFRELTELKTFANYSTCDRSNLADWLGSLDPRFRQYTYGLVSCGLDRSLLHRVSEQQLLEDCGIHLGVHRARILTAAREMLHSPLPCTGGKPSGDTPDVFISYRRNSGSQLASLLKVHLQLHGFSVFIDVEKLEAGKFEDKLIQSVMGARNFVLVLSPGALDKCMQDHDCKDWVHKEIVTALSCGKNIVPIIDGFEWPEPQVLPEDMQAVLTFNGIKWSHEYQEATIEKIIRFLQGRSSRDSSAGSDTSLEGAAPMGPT
structure (smiles),measurement,setting,value
CCCC[N+]1(C)[C@@H]2CC(OC(=O)[C@H](CO)c3ccccc3)C[C@H]1[C@@H]1O[C@@H]12 (stereo partly specified),parasite load remaining,[1],35.4% (inactive)
same,viability,[1],61.5%
same,nuclear beta-catenin stimulation,[2]; at 10 µM,1.5% (inactive)
same,nuclear beta-catenin stimulation,"[2]; stimulation, at 2 µM",-0.2%
same,insulin secretion stimulation,[3],0.85% (inactive)
same,viability decrease,[4],11.7% (inactive)
same,tube area decrease,[5],-20.3% (inactive)
same,GLP1 secretion stimulation,[6],0.9% (inactive)
same,inhibition of viability,[7],3.4% (inactive)
same,viability decrease (inhibition),[8],-15.4% (inactive)
same,viability decrease (inhibition),[9],-1.4% (inactive)
same,fold change,[10]; stronger effect = lower value,0.89 (inactive)
same,fold change,[10]; [18],0.894
same,cell count,[10]; [19],9520
same,cell count,[10]; [20],10700
same,z-score,[11]; [21],-0.818 (inactive) and -0.303 (inactive)
same,z-score,[11]; [22],-0.588 and -0.226
same,z-score,[12],0.285 (inactive)
COP(=O)(OC)OC=C(Cl)Cl,parasite load remaining,[1],43.6% (inactive)
same,viability,[1],96%
same,nuclear beta-catenin stimulation,[2]; at 10 µM,-0.5% (inactive)
same,nuclear beta-catenin stimulation,"[2]; stimulation, at 2 µM",-1.3%
same,insulin secretion stimulation,[3],-1.6% (inactive)
same,viability decrease,[4],37% (inactive)
same,tube area decrease,[5],-16.8% (inactive)
same,GLP1 secretion stimulation,[6],-1.2% (inactive)
same,inhibition of viability,[7],-1.53% (inactive)
same,viability decrease (inhibition),[8],26.8% (inactive)
same,viability decrease (inhibition),[9],-3.8% (inactive)
same,red/green cell ratio (normalised),"[13]; actives lie on both sides, counts scaled to control wells, 1 = unselective",1.1 (inactive)
same,normalised cell number,[13]; measured here: epithelial PC-3E GFP cell survival,1.09
same,normalised cell number,[13]; measured here: mesenchymal TEM4-18 mCherry cell survival,1.2
same,fold change,"[10]; stronger effect = lower value, cell number ratio, induced over uninduced",0.895 (inactive)
same,fold change,[10]; [18],1.25
same,cell count,[10]; [19],10900
same,cell count,[10]; [20],12200
same,remaining NAD,[14],10 nM (inactive)
O=C(NC(=O)c1c(F)cccc1F)Nc1cc(Cl)c(OC(F)(F)C(F)C(F)(F)F)cc1Cl (stereo unspecified),nuclear beta-catenin stimulation,[2]; at 10 µM,2.8% (inactive)
same,nuclear beta-catenin stimulation,"[2]; stimulation, at 2 µM",1.2%
same,insulin secretion stimulation,[3],3.3% (inactive)
same,viability decrease,[4],3.9% (inactive)
same,tube area decrease,[5],19.4% (inactive)
same,GLP1 secretion stimulation,[6],2.3% (inactive)
same,inhibition of viability,[7],35% (inactive)
same,viability decrease (inhibition),[8],19.8% (inactive)
same,viability decrease (inhibition),[9],16.2% (inactive)
same,fold change,[10]; stronger effect = lower value,1.06 (inactive)
same,fold change,[10]; [18],0.7
same,cell count,[10]; [19],7240
same,cell count,[10]; [20],6820
same,remaining NAD,[14],10 nM (inactive)
Cn1c(CCCC(=O)O)nc2cc(N(CCCl)CCCl)ccc21,inhibition,[15],-4% (inactive)
same,fluorescence ratio (interference),[16],1 (inactive)
same,nuclear beta-catenin stimulation,[2]; at 10 µM,3% (inactive)
same,nuclear beta-catenin stimulation,"[2]; stimulation, at 2 µM",0.9%
same,insulin secretion stimulation,[3],0.9% (inactive)
same,viability decrease,[4],-12.4% (inactive)
same,tube area decrease,[5],44.6% (active)
same,GLP1 secretion stimulation,[6],-0.7% (inactive)
same,inhibition of viability,[7],6.5% (inactive)
same,viability decrease (inhibition),[8],18.4% (inactive)
same,viability decrease (inhibition),[9],-5.7% (inactive)
same,fold change,[10]; stronger effect = lower value,1.1 (inactive) and 0.89 (inactive)
same,fold change,[10]; [18],0.645 and 1.16
same,cell count,[10]; [19],8630 and 6450
same,cell count,[10]; [20],7880 and 7250
same,z-score,[11]; [21],-0.517 (inactive)
same,z-score,[11]; [22],-0.135
same,viability,"[17]; at 0.000305 µM, OCI-C5x cells, with rucaparib 10 µM, 100% = cells with rucaparib alone",103% (inactive)
same,viability,"[17]; at 0.000305 µM, OCI-C5x cells, without rucaparib",107% (inactive)
same,viability,"[17]; at 0.000305 µM, OCI-P5x cells, with rucaparib 20 µM, 100% = cells with rucaparib alone",107% (inactive)
same,viability,"[17]; at 0.000305 µM, OCI-P5x cells, without rucaparib",101% (inactive)
same,viability,"[17]; at 0.00122 µM, OCI-C5x cells, with rucaparib 10 µM, 100% = cells with rucaparib alone",97.3% (active)
same,viability,"[17]; at 0.00122 µM, OCI-C5x cells, without rucaparib",99.1% (active)
same,viability,"[17]; at 0.00122 µM, OCI-P5x cells, with rucaparib 20 µM, 100% = cells with rucaparib alone",99.9% (active)
same,viability,"[17]; at 0.00122 µM, OCI-P5x cells, without rucaparib",102% (inactive)
same,viability,"[17]; at 0.00488 µM, OCI-C5x cells, with rucaparib 10 µM, 100% = cells with rucaparib alone",104% (inactive)
same,viability,"[17]; at 0.00488 µM, OCI-C5x cells, without rucaparib",104% (inactive)
same,viability,"[17]; at 0.00488 µM, OCI-P5x cells, with rucaparib 20 µM, 100% = cells with rucaparib alone",103% (inactive)
same,viability,"[17]; at 0.00488 µM, OCI-P5x cells, without rucaparib",109% (inactive)
same,viability,"[17]; at 0.0195 µM, OCI-C5x cells, with rucaparib 10 µM, 100% = cells with rucaparib alone",105% (inactive)
same,viability,"[17]; at 0.0195 µM, OCI-C5x cells, without rucaparib",99.7% (active)
same,viability,"[17]; at 0.0195 µM, OCI-P5x cells, with rucaparib 20 µM, 100% = cells with rucaparib alone",93.4% (active)
same,viability,"[17]; at 0.0195 µM, OCI-P5x cells, without rucaparib",100% (inactive)
same,viability,"[17]; at 0.0781 µM, OCI-C5x cells, with rucaparib 10 µM, 100% = cells with rucaparib alone",109% (inactive)
same,viability,"[17]; at 0.0781 µM, OCI-C5x cells, without rucaparib",97.6% (active)
same,viability,"[17]; at 0.0781 µM, OCI-P5x cells, with rucaparib 20 µM, 100% = cells with rucaparib alone",92.7% (active)
same,viability,"[17]; at 0.0781 µM, OCI-P5x cells, without rucaparib",96.4% (active)
same,viability,"[17]; at 0.313 µM, OCI-C5x cells, with rucaparib 10 µM, 100% = cells with rucaparib alone",104% (inactive)
same,viability,"[17]; at 0.313 µM, OCI-C5x cells, without rucaparib",101% (inactive)
same,viability,"[17]; at 0.313 µM, OCI-P5x cells, with rucaparib 20 µM, 100% = cells with rucaparib alone",95% (active)
same,viability,"[17]; at 0.313 µM, OCI-P5x cells, without rucaparib",74.7% (active)
same,viability,"[17]; at 1.25 µM, OCI-C5x cells, with rucaparib 10 µM, 100% = cells with rucaparib alone",124% (inactive)
same,viability,"[17]; at 1.25 µM, OCI-C5x cells, without rucaparib",97.4% (active)
same,viability,"[17]; at 1.25 µM, OCI-P5x cells, with rucaparib 20 µM, 100% = cells with rucaparib alone",92.4% (active)
same,viability,"[17]; at 1.25 µM, OCI-P5x cells, without rucaparib",79.4% (active)
same,viability,"[17]; at 5 µM, OCI-C5x cells, with rucaparib 10 µM, 100% = cells with rucaparib alone",106% (inactive)
same,viability,"[17]; at 5 µM, OCI-C5x cells, without rucaparib",93% (active)
same,viability,"[17]; at 5 µM, OCI-P5x cells, with rucaparib 20 µM, 100% = cells with rucaparib alone",80.1% (active)
same,viability,"[17]; at 5 µM, OCI-P5x cells, without rucaparib",84.8% (active)
same,z-score,[12],0.31 (inactive)
